The panel holds about 83,000 compounds, 20% with a hit somewhere; the sample as a whole holds those more often.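 Each cell line was grown in a 96-well plate and treated with one concentration of compound for 48 hours. Values below 10 were considered active.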 Values without a mark were called inactive. Activity calls are given as the source filed them.

Among the test systems are SR leukemia; RPMI-8226 leukemia; OVCAR-8 ovarian; OVCAR-5 ovarian; OVCAR-4 ovarian; SK-OV-3 ovarian; IGROV1 ovarian; OVCAR-3 ovarian; HS 578T breast; NCI/ADR-RES ovarian.
Assay in all cases: NCI-60 one-dose screen, 48 h (100 = growth as untreated, 0 = no growth, -100 = all killed)
Common to all, as to conditions: 10 µM unless noted

`CCN1CC(=O)N(/N=C2\C(=O)Nc3ccccc32)C1=S`: the growth in the assay on SR leukemia was 83.1%; with RPMI-8226 leukemia, 96%; in the assay with OVCAR-8 ovarian it was 95.4%; with OVCAR-5 ovarian it was 97.2%; in the assay on OVCAR-4 ovarian, 97.2%; in the assay on SK-OV-3 ovarian it was 78.4%. For the same compound, the growth was 55.3% in the assay on IGROV1 ovarian, 98.1% with OVCAR-3 ovarian, 83% in the assay on HS 578T breast and 103% in the assay on NCI/ADR-RES ovarian.
As to `O=C(Nc1ccc(-c2nc(N3CCOCC3)c3cccn3n2)cc1)Nc1cccnc1`, the growth in the assay with SR leukemia is 11%; in the assay with RPMI-8226 leukemia, -12% (active); in the assay on OVCAR-8 ovarian, 1.49% (active); in the assay with OVCAR-5 ovarian, 10.1%; with OVCAR-4 ovarian, -10.7% (active); in the assay with SK-OV-3 ovarian, -24.2% (active). The growth in the assay with IGROV1 ovarian is -19.2% (active); with OVCAR-3 ovarian it was 4.15% (active); in the assay on HS 578T breast, -32.3% (active); in the assay on NCI/ADR-RES ovarian it was 0.693% (active).
As for `C=CCn1c(SCC(=O)NCc2cc(C)c(O)c(C)c2)nc2ccc(Cl)cc2c1=O`, the growth in the assay with SR leukemia was -34.1% (active); in the assay with RPMI-8226 leukemia, -100% (active); with OVCAR-8 ovarian, 106%; in the assay on OVCAR-5 ovarian, 88.4%; in the assay on OVCAR-4 ovarian, 86.2%; with SK-OV-3 ovarian it was 109%. The growth in the assay on IGROV1 ovarian was 65%; with OVCAR-3 ovarian, 101%; with HS 578T breast, 98.7%; in the assay on NCI/ADR-RES ovarian, 97.1%.
In the case of `O=C(Nc1cccnc1Nc1ccc(F)cc1)c1cn(Cc2cccc(Oc3ccccc3)c2)nn1`, the growth was 23.4% in the assay on SR leukemia; 78.9% with RPMI-8226 leukemia; 81.4% in the assay on OVCAR-8 ovarian; 115% in the assay on OVCAR-5 ovarian; 86.5% in the assay with OVCAR-4 ovarian; 87.4% with SK-OV-3 ovarian. The growth is 91.2% in the assay with IGROV1 ovarian, 71.9% with OVCAR-3 ovarian and 37.8% with NCI/ADR-RES ovarian.
`CCC(C)N(c1ccc(Cl)cc1)c1nc(-c2ccc(Br)cc2)cs1` (stereo unspecified): the growth in the assay with SR leukemia was 83.5%; with RPMI-8226 leukemia, 82.8%; in the assay with OVCAR-8 ovarian it was 96.7%; with OVCAR-5 ovarian, 103%; in the assay on OVCAR-4 ovarian it was 96.5%; in the assay with SK-OV-3 ovarian it was 92.5%. The growth was 82.1% in the assay on IGROV1 ovarian, 107% in the assay with OVCAR-3 ovarian and 102% in the assay on NCI/ADR-RES ovarian.
Turning to `Cn1cc(-c2csc(-c3ccc(Cl)cc3)n2)c2cccnc21`, the growth in the assay with SR leukemia was 0.516% [100 µM] (active); in the assay with RPMI-8226 leukemia, -24.4% [100 µM] (active); in the assay on OVCAR-8 ovarian, 13.5% [100 µM]; in the assay with OVCAR-5 ovarian, -49.3% [100 µM] (active); in the assay with OVCAR-4 ovarian it was -28.1% [100 µM] (active); in the assay on SK-OV-3 ovarian, -57.1% [100 µM] (active). Further, the results for the growth with IGROV1 ovarian, with OVCAR-3 ovarian and with NCI/ADR-RES ovarian were -21.5% [100 µM] (active), -75.7% [100 µM] (active) and -35.5% [100 µM] (active), respectively.
Take `COc1cc(-c2cc(-c3ccc(N(C)C)cc3)nc(N3CCC(O)CC3)c2C#N)cc(OC)c1OC`: the growth is 13.4% in the assay with SR leukemia; -5.93% (active) with RPMI-8226 leukemia; 16.4% in the assay with OVCAR-8 ovarian; 20.6% in the assay on OVCAR-5 ovarian; 50.8% with OVCAR-4 ovarian; 35.3% in the assay on SK-OV-3 ovarian. Moreover, the figures for the growth in the assay on IGROV1 ovarian, with OVCAR-3 ovarian and in the assay on NCI/ADR-RES ovarian were 7.25% (active), -14.6% (active) and 14.9%, respectively.
As to `C=CCn1cc(-c2nc3ccccc3s2)c2cc(-c3ccc4c5c(cccc35)C(=O)N(N)C4=O)ccc21`, the growth with SR leukemia is 89.7%; in the assay with RPMI-8226 leukemia it was 99.3%; with OVCAR-8 ovarian, 102%; with OVCAR-5 ovarian, 103%; with OVCAR-4 ovarian it was 97.8%; with SK-OV-3 ovarian, 95.3%. In addition, the growth in the assay with IGROV1 ovarian was 69.8%; in the assay on HS 578T breast it was 103%; in the assay on NCI/ADR-RES ovarian it was 96.5%.
As for `COC(=O)[C@H]1CCCN1C[C@@H](O)CN1C(=O)/C(=C\c2cc(OC)c(OC)c(OC)c2)c2ccccc21`, the growth with SR leukemia was 78%; with RPMI-8226 leukemia, 91.4%; in the assay with OVCAR-8 ovarian, 92.1%; in the assay on OVCAR-5 ovarian it was 123%; in the assay on OVCAR-4 ovarian, 90.6%; in the assay on SK-OV-3 ovarian it was 108%. Also, the growth in the assay with IGROV1 ovarian is 102%; with OVCAR-3 ovarian, 105%; in the assay on NCI/ADR-RES ovarian, 102%.
In the case of `CCS/C(Nc1ccccc1)=C(\C#N)C(=O)N/N=C/c1ccc(Cl)cc1Cl`, the growth is 19.5% in the assay on SR leukemia; 9.68% (active) in the assay on RPMI-8226 leukemia; 28.6% with OVCAR-8 ovarian; 72.5% in the assay on OVCAR-5 ovarian; 56.5% in the assay on OVCAR-4 ovarian; 15.5% in the assay on SK-OV-3 ovarian. The growth is 49.1% with IGROV1 ovarian, 1.46% (active) in the assay on OVCAR-3 ovarian, -6.44% (active) with HS 578T breast and 10.8% in the assay with NCI/ADR-RES ovarian.
As for `O=[N+]([O-])c1ccc(N/N=C(/C(=N/Nc2ccc([N+](=O)[O-])cc2)c2ccccc2)c2ccccc2)cc1`, the growth is 65.8% with SR leukemia; 101% in the assay with RPMI-8226 leukemia; 60.4% in the assay on OVCAR-8 ovarian; 82.5% in the assay with OVCAR-5 ovarian; 116% with OVCAR-4 ovarian; 85.6% in the assay with SK-OV-3 ovarian. The growth in the assay with IGROV1 ovarian is 76.4%; with OVCAR-3 ovarian, 120%; with HS 578T breast, 101%; in the assay with NCI/ADR-RES ovarian, 63.7%.
Regarding `CC(C)(C)n1cc(-c2ccnc(NCCNS(=O)(=O)c3cccc4ccccc34)c2)c(-c2cccc(F)c2)n1`, the growth in the assay on SR leukemia was -20.7% (active); in the assay with RPMI-8226 leukemia, -31.8% (active); with OVCAR-8 ovarian, 7.39% (active); with OVCAR-5 ovarian, -15% (active); in the assay with OVCAR-4 ovarian it was -0.264% (active); in the assay with SK-OV-3 ovarian, 6.65% (active). Further, the growth is 4.03% (active) with IGROV1 ovarian, -68.6% (active) with OVCAR-3 ovarian and -9.97% (active) with NCI/ADR-RES ovarian.
Take `COc1cc(OC)cc(C2=C3CC[C@@H]4[C@H](CC[C@]5(C)C(=O)CC[C@@H]45)C3=CC3C(O)c4cccnc4N4C(=O)COC234)c1` (stereo partly specified): the growth is 82.3% in the assay with SR leukemia; 96.2% with RPMI-8226 leukemia; 95% with OVCAR-8 ovarian; 95.5% in the assay on OVCAR-5 ovarian; 87.1% in the assay with OVCAR-4 ovarian; 116% in the assay with SK-OV-3 ovarian. Also, the growth was 101% in the assay on IGROV1 ovarian, 115% with OVCAR-3 ovarian and 105% in the assay with NCI/ADR-RES ovarian.
Consider `O=C(Cn1c(=O)sc2ccccc21)NNS(=O)(=O)c1ccccc1[N+](=O)[O-]`, for which the growth was 96% in the assay with SR leukemia; 98.4% in the assay on RPMI-8226 leukemia; 99.4% in the assay on OVCAR-8 ovarian; 100% in the assay with OVCAR-5 ovarian; 117% in the assay with OVCAR-4 ovarian; 103% in the assay with SK-OV-3 ovarian. Further, the results for the growth in the assay with IGROV1 ovarian, with OVCAR-3 ovarian and in the assay on NCI/ADR-RES ovarian were 102%, 99.3% and 103%, respectively.
In the case of `N=C(N)c1ccc(-c2ccc(-c3ccc(Cl)cc3)s2)nc1`, the growth is 1.7% (active) with SR leukemia; -24.6% (active) with RPMI-8226 leukemia; -31% (active) in the assay on OVCAR-8 ovarian; -28% (active) in the assay on OVCAR-5 ovarian; 18.1% in the assay on OVCAR-4 ovarian; 86.7% in the assay with SK-OV-3 ovarian. Besides, the growth was -79.2% (active) in the assay with IGROV1 ovarian, -93% (active) with OVCAR-3 ovarian and 67.4% in the assay on NCI/ADR-RES ovarian.
Turning to `CCCCCCNC(=O)Oc1ccc(/C(=C(/C)Cc2ccc(OC)cc2)c2ccc(OCCCN(C)C)cc2)cc1`, the growth in the assay on SR leukemia was -53.3% (active); in the assay on RPMI-8226 leukemia, -20.4% (active); in the assay on OVCAR-8 ovarian, 13.3%; in the assay on OVCAR-5 ovarian it was 85.3%; in the assay on OVCAR-4 ovarian, 60.7%; with SK-OV-3 ovarian it was 88.4%. Also, the growth is 41.6% in the assay with IGROV1 ovarian, 55.9% with OVCAR-3 ovarian and 67.5% in the assay on NCI/ADR-RES ovarian.
Consider `CC(C)(C)c1cc(-c2nc3ccc(N4CCN(S(C)(=O)=O)CC4)cc3[nH]2)cc(C(C)(C)C)c1O`, for which the growth is 56.2% with SR leukemia; 79.5% with RPMI-8226 leukemia; 78.9% with OVCAR-8 ovarian; 105% in the assay on OVCAR-5 ovarian; 88.6% in the assay with OVCAR-4 ovarian; 79.5% in the assay on SK-OV-3 ovarian. The results for the growth in the assay on IGROV1 ovarian and in the assay with HS 578T breast were 96.4% and 86.4%, respectively.
For `COc1ccc(-c2cn(-c3cc(OC)c(OC)c(OC)c3)c(=O)n2C(C)=O)cc1`, the growth was 22.2% in the assay on SR leukemia; 95.9% in the assay on RPMI-8226 leukemia; 94.5% in the assay on OVCAR-8 ovarian; 84.5% with OVCAR-5 ovarian; 84.9% in the assay with OVCAR-4 ovarian; 104% in the assay on SK-OV-3 ovarian. Further, the growth with IGROV1 ovarian was 77.7%; with OVCAR-3 ovarian, 109%; in the assay on NCI/ADR-RES ovarian it was 98.5%.
As for `c1cc2[nH]ncc2cc1-c1nc2ccc3[nH]ncc3c2c2c1CCCC2`, the growth in the assay on SR leukemia was -13.7% (active); in the assay with RPMI-8226 leukemia, 19.8%; in the assay with OVCAR-8 ovarian it was 17.4%; with OVCAR-5 ovarian, 32.5%; in the assay on OVCAR-4 ovarian, 39.9%; in the assay with SK-OV-3 ovarian, -25.1% (active). Moreover, the growth is 8.59% (active) with IGROV1 ovarian, 28% in the assay with OVCAR-3 ovarian and 26.6% in the assay with NCI/ADR-RES ovarian.
Turning to `O=C1/C(=C/c2ccc(Cl)c(Cl)c2)CN(C(=O)C(Cl)Cl)C/C1=C\c1ccc(Cl)c(Cl)c1`, the growth with SR leukemia is 4.68% (active); in the assay on RPMI-8226 leukemia it was -27.9% (active); with OVCAR-8 ovarian it was 0.621% (active); with OVCAR-5 ovarian it was -69.1% (active); with OVCAR-4 ovarian it was -16.8% (active); in the assay with SK-OV-3 ovarian it was 25.2%. The growth was -74.3% (active) in the assay with IGROV1 ovarian, -5.11% (active) with HS 578T breast and 3.64% (active) with NCI/ADR-RES ovarian.
Consider `COC(=O)c1c2c(c[n+]([O-])c1C)C(=O)C(NCc1ccccc1)=CC2=O`, for which the growth is 2.6% (active) in the assay with SR leukemia; -24.5% (active) in the assay on RPMI-8226 leukemia; -2.43% (active) with OVCAR-8 ovarian; -79.9% (active) in the assay on OVCAR-5 ovarian; -97% (active) in the assay with OVCAR-4 ovarian; 8.1% (active) with SK-OV-3 ovarian. In addition, the values for the growth in the assay on IGROV1 ovarian, in the assay on OVCAR-3 ovarian and in the assay on NCI/ADR-RES ovarian were -54.3% (active), -35.3% (active) and -14.1% (active), respectively.
On to `N#C/C(=C\c1ccc(-c2ccc(Cl)cc2)o1)C(=O)Nc1ncc(Cc2ccc(Cl)cc2)s1`, for which the growth with SR leukemia was 8.8% (active); in the assay with RPMI-8226 leukemia it was 85.2%; in the assay on OVCAR-8 ovarian it was 8.41% (active); in the assay on OVCAR-5 ovarian it was 29.7%; with OVCAR-4 ovarian, -56.9% (active); in the assay with SK-OV-3 ovarian, 58.9%. In addition, the growth is 28.3% in the assay with IGROV1 ovarian and 25.6% in the assay on HS 578T breast.

(Values after PubChem BioAssay (NCI).)
